This note sets out measurements from paper PMC5540273 (PLoS ONE, 2017).
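Further: kd values determined as follow-up on hits from a single-replicate KINOMEscan panel screen.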

One test relates to RIPK2.
For orientation: Kd means the free concentration of one partner at which half of the binding sites on the other are occupied at equilibrium, for simple one-to-one binding. The molecule `Cn1cncc1-c1cc2c(Nc3ccc(OCc4ccccc4)cc3)ncnc2cn1` [GW281179] yielded a Kd of 65 nM.
Same read-out and setting: for `CC(C)c1ccc(O)cc1Nc1ccnc2ccc(C(F)(F)F)cc12` [GW482059] the value was over 10000 nM; for `O=C(Nc1n[nH]c2nc(-c3cccs3)c(Br)cc12)C1CC1` [SB-735297], over 10000 nM.
Still for that read-out and setting: for `CS(=O)(=O)CCNCc1nc(-c2ccc3ncnc(Nc4ccc5c(cnn5Cc5ccccc5)c4)c3c2)cs1.Cl.Cl` [GW569716] the value was 67 nM.

The next test relates to ROCK1.
The molecule `c1ccc(-c2ccnc3[nH]ccc23)cc1` [SB-693578] gave an equilibrium dissociation constant (Kd) of 150 nM.
The same measure, in the same setting: for `Cn1cncc1-c1cc2c(Nc3ccc(OCc4ccccc4)cc3)ncnc2cn1` [GW281179] the value was 590 nM.
Molecule `CC(C)c1ccc(O)cc1Nc1ccnc2ccc(C(F)(F)F)cc12` [GW482059] returned an equilibrium dissociation constant (Kd) of over 10000 nM.

A further test deals with T1, RSK4(Kin.Dom.2-C-terminal).
T1 construct: gene RPS6KA6
In turn, `Cc1cccc2c(-c3ccncn3)c(-c3ccc(F)cc3)nn12` [GW515532] showed an equilibrium dissociation constant (Kd) of 6800 nM.
Still for that read-out and setting: for `Fc1ccc(-c2nc[nH]c2-c2ccncc2)cc1` [SB-217360] the value was 310 nM; for `Fc1ccc(-c2nc3n(c2-c2ccncc2)CCS3)cc1` [GI98581], 260 nM.
